Among the test systems are T-47D breast; BT-549 breast; MDA-MB-435 melanoma; SW-620 colon; MCF7 breast; HCT-116 colon; HCC-2998 colon; KM12 colon.
What all share (assay): NCI-60 one-dose screen, 48 h (100 = growth as untreated, 0 = no growth, -100 = all killed)
What all share (conditions): 10 µM unless noted

The structures appear in SMILES notation. About 83,000 compounds went through this panel and 20% of them were active in at least one assay; those are over-represented in the sample as a whole.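 Values shown are percent growth following 48 h exposure of cells in 96-well plates to a single concentration of compound; below 10 was considered active.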 A number with no mark means an inactive call. Calls of active or inactive are those of the source.

These results are taken from PubChem BioAssay (NCI).

In the case of `Cc1[nH]c2ccc(F)cc2c1CCNC(=O)C1CCN(C(=O)c2ccc(-c3ccccc3)cc2)CC1`, the growth in the assay on T-47D breast was -32.2% (active); with BT-549 breast, 40.8%; with MDA-MB-435 melanoma, 56.8%; in the assay with SW-620 colon it was 69.3%; with MCF7 breast, 16.5%; with HCT-116 colon it was 32.5%. For the same molecule, the growth with HCC-2998 colon was 57%; in the assay on KM12 colon it was 43.3%.
With `COc1ccc(SC2c3ccc(O)cc3Oc3nc(N)c(C#N)c(N)c32)cc1` (stereo not given), the growth was 85.4% in the assay on T-47D breast; 30.7% in the assay with BT-549 breast; 87% with MDA-MB-435 melanoma; 105% in the assay on SW-620 colon; 90.7% with MCF7 breast; 94.9% with HCT-116 colon. For the same molecule, the growth with HCC-2998 colon was 92.7%; in the assay with KM12 colon, 65.5%.
As for `OCc1cn(-c2ccc(Cl)cc2)nc1-c1ccc(O)cc1`, the growth in the assay on T-47D breast was 85.3%; in the assay on BT-549 breast, 86.1%; in the assay with MDA-MB-435 melanoma, 88.9%; in the assay with SW-620 colon, 112%; with MCF7 breast, 90.4%; with HCT-116 colon, 96.9%. Further, the growth in the assay with HCC-2998 colon was 103%; in the assay on KM12 colon it was 90.9%.
As for `CCNc1ncnc2n[nH]nc12`, the growth in the assay on T-47D breast is 99.2%; in the assay on BT-549 breast it was 94%; with MDA-MB-435 melanoma it was 99.5%; in the assay with SW-620 colon, 95.8%; in the assay with MCF7 breast, 98.3%; in the assay on HCT-116 colon it was 98.8%. Moreover, the results for the growth in the assay on HCC-2998 colon and with KM12 colon were 106% and 105%, respectively.
Take `CC(C)(c1ccc(OCC(O)CNCc2ccco2)cc1)c1ccc(OCC(O)CNCc2ccco2)cc1` (stereo not given): the growth in the assay on T-47D breast is 72.4%; in the assay on BT-549 breast it was 88.7%; with MDA-MB-435 melanoma, 89.5%; with SW-620 colon it was 90.3%; in the assay on MCF7 breast, 85.4%; in the assay with HCT-116 colon, 60.2%. Further, the growth in the assay with HCC-2998 colon was 46.6%; with KM12 colon, 82.6%.
As to `O=C(c1cc(-c2ccc(Cl)cc2)nc2ccccc12)N1N=C(c2ccccc2)CC1c1cc(-c2ccccc2)nn1-c1ccccc1` (stereo not given), the growth is 75.5% in the assay on T-47D breast; 84.9% with BT-549 breast; 83.4% in the assay with MDA-MB-435 melanoma; 80.6% in the assay on SW-620 colon; 76.3% in the assay on MCF7 breast; 68.1% in the assay on HCT-116 colon. The growth in the assay on HCC-2998 colon is 89.5%; with KM12 colon, 68.6%.
For the molecule `C=C1C(=O)O[C@H]2[C@H]1CC/C(COC(=O)c1ccc(C#N)cc1)=C\CC[C@@]1(C)O[C@@H]21`, the growth in the assay on T-47D breast was -16.2% (active); in the assay with BT-549 breast, 29.7%; with MDA-MB-435 melanoma, 24%; in the assay on SW-620 colon it was -27.7% (active); in the assay with MCF7 breast it was 0.298% (active); with HCT-116 colon, -60.3% (active). The growth is 91.1% in the assay with HCC-2998 colon and 84.8% with KM12 colon.
`O=C(NCCNc1nccc(-c2c(-c3cccc(O)c3)nc3sccn23)n1)c1ccc(N2CCOCC2)c(C(F)(F)F)c1`: the growth is 60.1% in the assay with T-47D breast; 53.8% with BT-549 breast; 20.9% in the assay with MDA-MB-435 melanoma; 111% with SW-620 colon; 58.7% in the assay on MCF7 breast; 60.2% in the assay on HCT-116 colon. Besides, the growth with HCC-2998 colon was 106%; with KM12 colon, 77.5%.
As to `O=C1COc2ccccc2C(=O)N1CCCCN1CCCCC1`, the growth is 51.3% in the assay with T-47D breast; 78.7% in the assay with BT-549 breast; 104% with MDA-MB-435 melanoma; 84.6% in the assay with SW-620 colon; 79.6% in the assay on MCF7 breast; 57.8% in the assay with HCT-116 colon. In addition, the growth was 109% in the assay on HCC-2998 colon and 90.2% in the assay on KM12 colon.
Take `CSc1ccc(C(=O)C[n+]2cccc(C)c2)cc1`: the growth with T-47D breast was 90.6%; in the assay on BT-549 breast, 104%; with MDA-MB-435 melanoma, 104%; in the assay on SW-620 colon, 102%; with MCF7 breast, 97.2%; with HCT-116 colon, 101%. The growth with HCC-2998 colon was 115%; in the assay on KM12 colon, 100%.
On to `COc1cc2ncnc(Oc3ccc(NC(=O)Nc4ccc(CN5CCOCC5)c(C(F)(F)F)c4)c4ccccc34)c2cc1OC`, for which the growth in the assay on T-47D breast is 10.3%; in the assay with BT-549 breast it was 25.2%; in the assay on MDA-MB-435 melanoma, 6.39% (active); with SW-620 colon, 24.8%; in the assay on MCF7 breast, 8.45% (active); in the assay with HCT-116 colon, 17.4%. For the same molecule, the growth in the assay with HCC-2998 colon is 75.9%; in the assay with KM12 colon it was 6.26% (active).
For `O=C(Nc1cccc(-n2ccc3c(NC(=O)c4ccccc4)nccc32)c1)c1cccc(C(F)(F)F)c1`, the growth is 55.8% with T-47D breast; -6.35% (active) in the assay on BT-549 breast; 1.38% (active) in the assay with MDA-MB-435 melanoma; 20.2% with SW-620 colon; 19% in the assay on MCF7 breast; 1.3% (active) in the assay on HCT-116 colon. The values for the growth with HCC-2998 colon and in the assay on KM12 colon were 31.8% and -3.3% (active), respectively.
With `Nc1nccc(=S)[nH]1`, the growth in the assay on T-47D breast is 99.6%; in the assay on BT-549 breast, 114%; in the assay on MDA-MB-435 melanoma, 110%; in the assay on SW-620 colon, 103%; in the assay with MCF7 breast it was 93.4%; in the assay on HCT-116 colon, 109%. In addition, the growth with HCC-2998 colon was 114%; in the assay with KM12 colon, 106%.
For `Cc1cn(-c2cc(C(=O)Nc3cccc(-n4ccc5c(NC(=O)c6ccccc6)nccc54)c3)cc(C(F)(F)F)c2)cn1`, the growth is 62.5% with T-47D breast; 27.9% with BT-549 breast; -14.9% (active) in the assay with MDA-MB-435 melanoma; 13.4% in the assay with SW-620 colon; 7.18% (active) with MCF7 breast; -78.6% (active) in the assay on HCT-116 colon. For the same molecule, the growth in the assay with HCC-2998 colon is 12.7%; with KM12 colon, -25.6% (active).
With `O=C(Nc1ccc(-n2cc(-c3ccncc3)c(-c3ccc(O)c(Cl)c3)n2)cc1)c1cc(Cl)cc(Cl)c1`, the growth in the assay on T-47D breast was 49.3%; with BT-549 breast, 25.8%; in the assay with MDA-MB-435 melanoma it was 21.5%; in the assay on SW-620 colon it was 33.6%; with MCF7 breast, 33.3%; in the assay on HCT-116 colon it was 17.6%. The growth was 39.3% in the assay with HCC-2998 colon and 24.3% with KM12 colon.
